Common to all, as to experiment: PBM; 200 nM protein, PBS
Common to all, as to details: dsDNA, one strand shown

Experiment [1] deals with HOXB4 (Homo sapiens, UniProt P17483 148-234).
In experiment [2] the target is T1, VENTX (Homo sapiens, UniProt O95231 78-163, R121Q).
T1 sequence: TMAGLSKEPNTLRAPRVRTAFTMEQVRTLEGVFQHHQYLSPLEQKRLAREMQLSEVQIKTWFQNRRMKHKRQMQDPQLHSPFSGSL

In experiment [3] the target is HOXA4 (Homo sapiens, UniProt Q00056 201-287, W262R).
The target in experiment [4] is T2, VENTX (Homo sapiens, UniProt O95231 78-163).
T2 sequence: T1 sequence with Q44R

Experiment [5] deals with HOXA7 (Homo sapiens, UniProt P31268 116-202).
HOXA7 (Homo sapiens, UniProt P31268 116-202), sequence (P31268 116-202): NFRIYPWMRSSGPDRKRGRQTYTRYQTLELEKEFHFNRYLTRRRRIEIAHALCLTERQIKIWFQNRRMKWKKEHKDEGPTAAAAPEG
In experiment [6] the target is T3, VENTX (Homo sapiens, UniProt O95231 78-163, Y115F).
T3 sequence: T1 sequence with Y38F, Q44R

Experiment [7] deals with HOXB6 (Homo sapiens, UniProt P17509 132-218, K202E).
HOXB6 (Homo sapiens, UniProt P17509 132-218, K202E), sequence (P17509 132-218 K202E): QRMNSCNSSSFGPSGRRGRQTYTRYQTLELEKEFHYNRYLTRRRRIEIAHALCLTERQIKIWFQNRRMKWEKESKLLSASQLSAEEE
Experiment [8] has as its target HOXA2 (Homo sapiens, UniProt O43364 129-215, R185T).
In experiment [9] the target is HOXA4 (Homo sapiens, UniProt Q00056 201-287, R217L).
HOXA4 (Homo sapiens, UniProt Q00056 201-287, R217L), sequence (Q00056 201-287 R217L): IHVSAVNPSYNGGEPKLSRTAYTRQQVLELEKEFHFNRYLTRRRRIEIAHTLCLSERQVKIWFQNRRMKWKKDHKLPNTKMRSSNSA
For experiment [10], the target named is HOXB4 (Homo sapiens, UniProt P17483 148-234, V174I).
HOXB4 (Homo sapiens, UniProt P17483 148-234, V174I), sequence (P17483 148-234 V174I): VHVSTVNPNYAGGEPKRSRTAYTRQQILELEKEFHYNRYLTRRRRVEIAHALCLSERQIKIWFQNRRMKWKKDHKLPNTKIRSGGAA
Experiment [11] addresses HOXA2 (Homo sapiens, UniProt O43364 129-215, R185K).
In experiment [12] the target is HOXA4 (Homo sapiens, UniProt Q00056 201-287).
HOXA4 (Homo sapiens, UniProt Q00056 201-287), sequence (Q00056 201-287): as the sequence (Q00056 201-287 R217L) above, with L17R counted along it
Experiment [13] concerns the target VAX1 (Homo sapiens, UniProt Q5SQQ9 86-172).
The target in experiment [14] is VAX1 (Homo sapiens, UniProt Q5SQQ9 86-172, T142I).
VAX1 (Homo sapiens, UniProt Q5SQQ9 86-172, T142I), sequence (Q5SQQ9 86-172 T142I): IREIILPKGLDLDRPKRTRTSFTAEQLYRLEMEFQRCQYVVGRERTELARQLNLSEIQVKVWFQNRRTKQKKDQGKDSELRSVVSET
Experiment [15] deals with HOXA2 (Homo sapiens, UniProt O43364 129-215, Y150S).
HOXA2 (Homo sapiens, UniProt O43364 129-215, Y150S), sequence (O43364 129-215 Y150S): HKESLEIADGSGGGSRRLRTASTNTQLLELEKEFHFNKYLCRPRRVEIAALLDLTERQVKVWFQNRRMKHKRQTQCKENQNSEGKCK
Experiment [16] concerns the target HOXA7 (Homo sapiens, UniProt P31268 116-202, W177C).
Experiment [17] has as its target HOXA4 (Homo sapiens, UniProt Q00056 201-287, W262F).
The target in experiment [18] is HOXA2 (Homo sapiens, UniProt O43364 129-215).
HOXA2 (Homo sapiens, UniProt O43364 129-215), sequence (O43364 129-215): as the sequence (O43364 129-215 Y150S) above, with S22Y counted along it
The target in experiment [19] is VAX1 (Homo sapiens, UniProt Q5SQQ9 86-172, K157R).
VAX1 (Homo sapiens, UniProt Q5SQQ9 86-172, K157R), sequence (Q5SQQ9 86-172 K157R): as the sequence (Q5SQQ9 86-172 T142I) above, with I57T, K72R counted along it
For experiment [20], the target named is HOXB6 (Homo sapiens, UniProt P17509 132-218).
HOXB6 (Homo sapiens, UniProt P17509 132-218), sequence (P17509 132-218): as the sequence (P17509 132-218 K202E) above, with E71K counted along it

Consider twelve sequences from article PMC11006913.

Where a chain is given by its changes, count along the chain named.

HOXA7 (Homo sapiens, UniProt P31268 116-202, W177C), sequence (P31268 116-202 W177C): as the sequence (P31268 116-202) above, with W62C counted along it
VAX1 (Homo sapiens, UniProt Q5SQQ9 86-172), sequence (Q5SQQ9 86-172): as the sequence (Q5SQQ9 86-172 T142I) above, with I57T counted along it
HOXA4 (Homo sapiens, UniProt Q00056 201-287, W262R), sequence (Q00056 201-287 W262R): as the sequence (Q00056 201-287 R217L) above, with L17R, W62R counted along it
HOXB4 (Homo sapiens, UniProt P17483 148-234), sequence (P17483 148-234): as the sequence (P17483 148-234 V174I) above, with I27V counted along it
HOXA2 (Homo sapiens, UniProt O43364 129-215, R185T), sequence (O43364 129-215 R185T): as the sequence (O43364 129-215 Y150S) above, with S22Y, R57T counted along it
HOXA2 (Homo sapiens, UniProt O43364 129-215, R185K), sequence (O43364 129-215 R185K): as the sequence (O43364 129-215 Y150S) above, with S22Y, R57K counted along it
HOXA4 (Homo sapiens, UniProt Q00056 201-287, W262F), sequence (Q00056 201-287 W262F): as the sequence (Q00056 201-287 R217L) above, with L17R, W62F counted along it

Regarding GTCATTAA, the binding signal is 13.3 upbm affinity estimate (log intensity, higher = more binding, comparable within an allelic series) in [1]; 12.1 upbm affinity estimate (log intensity, higher = more binding, comparable within an allelic series) in [2]; 10.9 upbm affinity estimate (log intensity, higher = more binding, comparable within an allelic series) in experiment [3]; 12.6 upbm affinity estimate (log intensity, higher = more binding, comparable within an allelic series) in [4]; 12.2 upbm affinity estimate (log intensity, higher = more binding, comparable within an allelic series) in [5]; 12.1 upbm affinity estimate (log intensity, higher = more binding, comparable within an allelic series) in [6]. In addition, the binding signal was 10.3 upbm affinity estimate (log intensity, higher = more binding, comparable within an allelic series) in experiment [7]; 13.2 upbm affinity estimate (log intensity, higher = more binding, comparable within an allelic series) in [8]; 12.9 upbm affinity estimate (log intensity, higher = more binding, comparable within an allelic series) in experiment [9]; 13.9 upbm affinity estimate (log intensity, higher = more binding, comparable within an allelic series) in experiment [10]; 13.8 upbm affinity estimate (log intensity, higher = more binding, comparable within an allelic series) in experiment [11]; 14.1 upbm affinity estimate (log intensity, higher = more binding, comparable within an allelic series) in [12]. Also, the binding signal in experiment [13] is 13.4 upbm affinity estimate (log intensity, higher = more binding, comparable within an allelic series); in experiment [14], 13.4 upbm affinity estimate (log intensity, higher = more binding, comparable within an allelic series); in experiment [15], 11 upbm affinity estimate (log intensity, higher = more binding, comparable within an allelic series); in experiment [16], 8.94 upbm affinity estimate (log intensity, higher = more binding, comparable within an allelic series); in [17], 12.6 upbm affinity estimate (log intensity, higher = more binding, comparable within an allelic series); in experiment [18] it was 12.9 upbm affinity estimate (log intensity, higher = more binding, comparable within an allelic series). For the same sequence, the binding signal in experiment [19] was 13.3 upbm affinity estimate (log intensity, higher = more binding, comparable within an allelic series); in experiment [20], 12.4 upbm affinity estimate (log intensity, higher = more binding, comparable within an allelic series).

Regarding ACATTAAT, the binding signal in experiment [1] was 13 upbm affinity estimate (log intensity, higher = more binding, comparable within an allelic series); in experiment [3] it was 10.6 upbm affinity estimate (log intensity, higher = more binding, comparable within an allelic series); in [5], 11.6 upbm affinity estimate (log intensity, higher = more binding, comparable within an allelic series); in experiment [7], 10.1 upbm affinity estimate (log intensity, higher = more binding, comparable within an allelic series); in experiment [8], 12.3 upbm affinity estimate (log intensity, higher = more binding, comparable within an allelic series); in experiment [9], 12 upbm affinity estimate (log intensity, higher = more binding, comparable within an allelic series). Further, the binding signal is 13.6 upbm affinity estimate (log intensity, higher = more binding, comparable within an allelic series) in experiment [10]; 13.2 upbm affinity estimate (log intensity, higher = more binding, comparable within an allelic series) in experiment [11]; 13.6 upbm affinity estimate (log intensity, higher = more binding, comparable within an allelic series) in [12]; 11 upbm affinity estimate (log intensity, higher = more binding, comparable within an allelic series) in experiment [15]; 8.92 upbm affinity estimate (log intensity, higher = more binding, comparable within an allelic series) in [16]; 11.4 upbm affinity estimate (log intensity, higher = more binding, comparable within an allelic series) in experiment [17]. The binding signal is 12.1 upbm affinity estimate (log intensity, higher = more binding, comparable within an allelic series) in experiment [18] and 12 upbm affinity estimate (log intensity, higher = more binding, comparable within an allelic series) in experiment [20].

Turning to GGAGCTCC, the binding signal in experiment [1] was 7.69 upbm affinity estimate (log intensity, higher = more binding, comparable within an allelic series); in experiment [10], 7.37 upbm affinity estimate (log intensity, higher = more binding, comparable within an allelic series); in [13], 7.36 upbm affinity estimate (log intensity, higher = more binding, comparable within an allelic series); in experiment [14] it was 7.59 upbm affinity estimate (log intensity, higher = more binding, comparable within an allelic series); in experiment [19], 7.58 upbm affinity estimate (log intensity, higher = more binding, comparable within an allelic series).

Turning to CTTAATGA, the binding signal in experiment [1] was 13.3 upbm affinity estimate (log intensity, higher = more binding, comparable within an allelic series); in experiment [2], 11.8 upbm affinity estimate (log intensity, higher = more binding, comparable within an allelic series); in [3], 10.7 upbm affinity estimate (log intensity, higher = more binding, comparable within an allelic series); in [5] it was 11.3 upbm affinity estimate (log intensity, higher = more binding, comparable within an allelic series); in experiment [6], 11.7 upbm affinity estimate (log intensity, higher = more binding, comparable within an allelic series); in [7], 9.94 upbm affinity estimate (log intensity, higher = more binding, comparable within an allelic series). Also, the binding signal is 12.8 upbm affinity estimate (log intensity, higher = more binding, comparable within an allelic series) in experiment [8]; 12.5 upbm affinity estimate (log intensity, higher = more binding, comparable within an allelic series) in experiment [9]; 13.9 upbm affinity estimate (log intensity, higher = more binding, comparable within an allelic series) in [10]; 13.4 upbm affinity estimate (log intensity, higher = more binding, comparable within an allelic series) in experiment [11]; 14 upbm affinity estimate (log intensity, higher = more binding, comparable within an allelic series) in experiment [12]; 13.3 upbm affinity estimate (log intensity, higher = more binding, comparable within an allelic series) in [13]. Also, the binding signal in experiment [14] was 13.1 upbm affinity estimate (log intensity, higher = more binding, comparable within an allelic series); in [15], 10.8 upbm affinity estimate (log intensity, higher = more binding, comparable within an allelic series); in experiment [16], 8.84 upbm affinity estimate (log intensity, higher = more binding, comparable within an allelic series); in experiment [17], 12.1 upbm affinity estimate (log intensity, higher = more binding, comparable within an allelic series); in experiment [18] it was 12.7 upbm affinity estimate (log intensity, higher = more binding, comparable within an allelic series); in experiment [19], 13.1 upbm affinity estimate (log intensity, higher = more binding, comparable within an allelic series). Further, the binding signal in experiment [20] was 11.6 upbm affinity estimate (log intensity, higher = more binding, comparable within an allelic series).

On to GCTCGTTA, for which the binding signal in [1] was 11.4 upbm affinity estimate (log intensity, higher = more binding, comparable within an allelic series); in [2], 10.1 upbm affinity estimate (log intensity, higher = more binding, comparable within an allelic series); in [10], 11.6 upbm affinity estimate (log intensity, higher = more binding, comparable within an allelic series).

As to GGCCCCCC, the binding signal in [1] is 7.99 upbm affinity estimate (log intensity, higher = more binding, comparable within an allelic series); in experiment [10], 7.93 upbm affinity estimate (log intensity, higher = more binding, comparable within an allelic series).

For CCTACAGG, the binding signal in experiment [1] was 7.69 upbm affinity estimate (log intensity, higher = more binding, comparable within an allelic series); in [7], 9 upbm affinity estimate (log intensity, higher = more binding, comparable within an allelic series); in [10], 7.75 upbm affinity estimate (log intensity, higher = more binding, comparable within an allelic series); in experiment [20], 8.98 upbm affinity estimate (log intensity, higher = more binding, comparable within an allelic series).

Regarding CGCCGCCG, the binding signal in [1] was 8.06 upbm affinity estimate (log intensity, higher = more binding, comparable within an allelic series); in experiment [2], 8.02 upbm affinity estimate (log intensity, higher = more binding, comparable within an allelic series); in experiment [4] it was 8.3 upbm affinity estimate (log intensity, higher = more binding, comparable within an allelic series); in experiment [5] it was 8.5 upbm affinity estimate (log intensity, higher = more binding, comparable within an allelic series); in experiment [6], 8.17 upbm affinity estimate (log intensity, higher = more binding, comparable within an allelic series); in experiment [10] it was 7.89 upbm affinity estimate (log intensity, higher = more binding, comparable within an allelic series). The binding signal is 7.38 upbm affinity estimate (log intensity, higher = more binding, comparable within an allelic series) in [13]; 7.39 upbm affinity estimate (log intensity, higher = more binding, comparable within an allelic series) in [14]; 8.25 upbm affinity estimate (log intensity, higher = more binding, comparable within an allelic series) in experiment [16]; 7.32 upbm affinity estimate (log intensity, higher = more binding, comparable within an allelic series) in [19].

In the case of CGGGCTAG, the binding signal was 7.46 upbm affinity estimate (log intensity, higher = more binding, comparable within an allelic series) in experiment [1]; 7.92 upbm affinity estimate (log intensity, higher = more binding, comparable within an allelic series) in [2]; 7.75 upbm affinity estimate (log intensity, higher = more binding, comparable within an allelic series) in [4]; 7.71 upbm affinity estimate (log intensity, higher = more binding, comparable within an allelic series) in [6]; 7.53 upbm affinity estimate (log intensity, higher = more binding, comparable within an allelic series) in experiment [10].

With GCCGCTCC, the binding signal is 7.92 upbm affinity estimate (log intensity, higher = more binding, comparable within an allelic series) in experiment [1] and 7.92 upbm affinity estimate (log intensity, higher = more binding, comparable within an allelic series) in experiment [10].

In the case of CCATTAAG, the binding signal in [1] was 13 upbm affinity estimate (log intensity, higher = more binding, comparable within an allelic series); in [2], 11.8 upbm affinity estimate (log intensity, higher = more binding, comparable within an allelic series); in experiment [3], 10.5 upbm affinity estimate (log intensity, higher = more binding, comparable within an allelic series); in experiment [4], 12.3 upbm affinity estimate (log intensity, higher = more binding, comparable within an allelic series); in experiment [5], 11.6 upbm affinity estimate (log intensity, higher = more binding, comparable within an allelic series); in experiment [6], 11.5 upbm affinity estimate (log intensity, higher = more binding, comparable within an allelic series). For the same sequence, the binding signal in [7] was 9.89 upbm affinity estimate (log intensity, higher = more binding, comparable within an allelic series); in experiment [9], 11.8 upbm affinity estimate (log intensity, higher = more binding, comparable within an allelic series); in experiment [10] it was 13.6 upbm affinity estimate (log intensity, higher = more binding, comparable within an allelic series); in experiment [12], 13.7 upbm affinity estimate (log intensity, higher = more binding, comparable within an allelic series); in experiment [16], 8.82 upbm affinity estimate (log intensity, higher = more binding, comparable within an allelic series); in experiment [17] it was 11.3 upbm affinity estimate (log intensity, higher = more binding, comparable within an allelic series). Also, the binding signal in [20] was 12 upbm affinity estimate (log intensity, higher = more binding, comparable within an allelic series).

Take ATCGATTA: the binding signal is 13.1 upbm affinity estimate (log intensity, higher = more binding, comparable within an allelic series) in experiment [1]; 11.7 upbm affinity estimate (log intensity, higher = more binding, comparable within an allelic series) in experiment [2]; 12.6 upbm affinity estimate (log intensity, higher = more binding, comparable within an allelic series) in experiment [4]; 11.3 upbm affinity estimate (log intensity, higher = more binding, comparable within an allelic series) in experiment [6]; 12.6 upbm affinity estimate (log intensity, higher = more binding, comparable within an allelic series) in [8]; 12 upbm affinity estimate (log intensity, higher = more binding, comparable within an allelic series) in experiment [9]. Also, the binding signal in [10] was 13.8 upbm affinity estimate (log intensity, higher = more binding, comparable within an allelic series); in experiment [11], 13.1 upbm affinity estimate (log intensity, higher = more binding, comparable within an allelic series); in [17], 11 upbm affinity estimate (log intensity, higher = more binding, comparable within an allelic series).
